The whole screen tested about 69,000 compounds, of which about 8,600 (12%) showed an effect of 50% or more. The list comes from a sample in which strong results are over-represented; it also holds similar structures and randomly drawn compounds.

The test system of the assay is Plasmodium berghei. Nature of the assay: Screen against P. berghei liver stage (PbLuc), transformed with Luciferase, at 10uM. The class given is functional, HepG2. The note with it: tested at 10 uM.
`O=C(NCCc1ccc(F)cc1)NCC(O)c1cccc(F)c1` (configuration not stated): the INHIBITION is recorded as 18.2%.
The value for `O=C(NCC1CCC1)c1ccc(-n2ccnc2)nn1` was -15%; that for `CS(=O)(=O)c1cn[nH]c1C1CCCN(C(=O)CN2CCOCC2)C1` (configuration not stated) was 20.8%.
The value for `CC(C)(C)c1cc(=O)n2c(n1)SCC(C(=O)NCc1ccco1)C2` (configuration not stated) was 46.1%; that for `Cc1ccnc(OC[C@@]23CCO[C@@H]2CCN(C2CCC2)C3)n1` was -16.9%; that for `Cc1ccc(CN2CCC[C@]3(C(=O)O)CN(C)C[C@@H]3C2)s1` was 6.79%.
The value for `Cc1cc(C)nc(N2CCC(c3cccc(CCC(=O)O)n3)CC2)n1` was 4.13%; that for `Cc1cc(C(=O)N2CC[C@H]3[C@@H]2CCC(=O)N3c2ccccc2)no1` was 53.9%.
On to `O=C1NC(c2ccccc2)=N[C@@]12CC[C@@H]1CN(CC3CCOCC3)C[C@@H]12`, for which the INHIBITION came to 2.74%.
The value for `COc1ccccc1CN(Cc1nc(C)no1)C1CC1` was 17.4%; that for `O=C(NCCc1ccn(-c2ccccc2)n1)N1CCC1` was 26.9%.
The value for `CCOC(=O)C1CCN(Cc2csc(-c3ccc(C)o3)n2)CC1` was 0.914%; that for `CN(C)CC1CN(Cc2ccc3c(c2)OCO3)Cc2nccn2C1` (configuration not stated) was 43.8%.
The result for `COC(=O)c1ccc(C(=O)NCC2(O)CCOCC2)cc1` reads 36.3%.
Turning to `CCNC(=O)NCc1nn(CCN2CCCC2)c(=O)c2ccccc12`, the INHIBITION is reported as 47.7%.
Consider `CCN1CCC(NC(=O)c2ccc(F)cc2I)CC1`, for which the INHIBITION stood at 2.7%.
The result for `COCCNC(=O)CN(C)Cc1ccc(F)cc1Cl` reads 52.2%; that for `COc1cc2c(c(OC)c1OC)CCN(CCN1CCCCC1)CC2`, 54.8%; that for `Cc1cc(-c2cnc(N3CCC(O)CC3)nc2C(C)C)on1`, 59.4%.
The value for `CN(C(=O)C1CCC1)C1CCN(c2ccccc2Cl)C1=O` (configuration not stated) was 1.74%.
Regarding `c1cnc(N2CCCC(c3csc(Nc4cnccn4)n3)C2)nc1` (configuration not stated), the INHIBITION is recorded as 61.3%.
With `COCCCC1(CO)CCCN(C(=O)c2cnc3c(c2)CCCC3)C1` (configuration not stated), the INHIBITION was 35.9%.
The value for `c1cc(CN2C[C@@H]3OCCN(CC4CCCO4)[C@@H]3C2)ccn1` (some centres not stated) was -1.55%.
The value for `O=C(NCCCn1nc2ccccn2c1=O)Nc1ccccc1Cl` was 7.12%; that for `CCc1[nH]c2c(CNc3cncc(C(=O)N(C)C)n3)cc(C)cc2c1C` was 14.3%; that for `Cc1cc(-c2cnn(CCNC(=O)C3CCCO3)c2C2CC2)on1` (configuration not stated) was 40.4%.
For the compound `Cc1nccn1-c1ccc(C(C)NCc2ncc[nH]2)cc1` (configuration not stated), the INHIBITION amounted to 50%.
The value for `CCOC1COC2(CCN(S(=O)(=O)c3cccc(F)c3)CC2)C1` (configuration not stated) was 29.6%.
The result for `CN(Cc1cc2cc(F)ccc2[nH]1)C(=O)C1CC(=O)N(C2CCCC2)C1` (configuration not stated) reads 26.5%; that for `Cc1cccc(N2Cc3c(NC4CCCC4)ncnc3N(C)CC2=O)c1`, 7.66%.
The result for `CCOCC(=O)NC1(c2cccc(Cl)c2)CC1` reads 57.3%; that for `CCC(C(=O)N1CCN(C(=O)N2CCOCC2)CC1)n1cccn1` (configuration not stated), 33%; that for `CCN1CCOCC12CCN(C(=O)c1ccsc1)CC2`, 42.1%.
For `CCc1[nH]n(C)c(=N)c1-c1ccc2c(c1)OCO2`, the INHIBITION worked out at 53.6%.
The value for `Cc1noc(C)c1-c1cncc(C2CCCN2Cc2nccs2)n1` (configuration not stated) was 15.9%; that for `CSc1ccccc1C(=O)N1C[C@@H]2CC[C@H]1CN(C(=O)C1CCC1)C2` was 9.41%.
As for `C1CN(c2nc3c(c(NC4CC4)n2)CN(CC2CCOC2)CC3)CCO1` (configuration not stated), the INHIBITION is listed as -39.4%.
The value for `CN1CCOC(CNCc2csc(C3CCCC3)n2)C1` (configuration not stated) was 45.1%; that for `Cn1cnc2c1C(COCc1ccccc1)N(Cc1ccncc1)CC2` (configuration not stated) was 15.9%.
The value for `CC(CO)NC(=O)c1ccc2[nH]/c(=N\S(C)(=O)=O)sc2c1` (configuration not stated) was 4.93%; that for `O=C(NCc1ccco1)c1nn(C2CCS(=O)(=O)C2)c2c1CCCC2` (configuration not stated) was -18.2%.
The result for `CC(C)n1cc(-c2c(C#N)c(N)nc3c2COCC3)cn1` reads 34.5%; that for `CCc1cc(O)nc(C2CCCN(Cc3ccncc3)C2)n1` (configuration not stated), 47.1%.
With `Cc1nc(C)n(C2CCCN(C(=O)c3ccc(F)c(F)c3)C2)n1` (configuration not stated), the INHIBITION came to 6.333%.
The result for `COCCC1CCCCN1C(=O)c1coc(COc2ccccc2F)n1` (configuration not stated) reads 29.735%.
The result for `COc1ccc(CNC(=O)NC(C)(CO)C2CC2)c(C(F)(F)F)c1` (configuration not stated) reads 17.8%; that for `CC(c1cccc(Cl)c1)N(C)CCS(=O)(=O)CCC(N)=O` (configuration not stated), 37.8%.
As for `COc1cccc(S(=O)(=O)N2C[C@@H](O)[C@H](N(C)C)C2)c1`, the INHIBITION is reported as 9.98%.
The result for `Cc1cnc(N2C[C@@H]3[C@@H](C2)OCC(=O)N3CC(C)C)nc1` reads 40.8%.
The value for `O=C(N1CCC(Oc2ccncc2)CC1)C1(c2ccc(F)cc2)CC1` was 34.1%.
The value for `Fc1ccc(Cn2ncc3c2CN(c2ncccn2)C3)cc1` was -1.91%.
Consider `Cc1cnc2c(c1NCc1ccncc1)c(=O)n(C)c(=O)n2C`, for which the INHIBITION is -14.6%.

Values taken from ChEMBL document CHEMBL4513216, “Probing the Open Global Health Chemical Diversity Library for Multistage-Active Starting Points for Next-Generation Antimalarials” (ACS Infect Dis, 2020).
